The campaign covered roughly 200,000 compounds. About 780 (0.39%) were called active. Shown is part of a subset that was picked to be rich in actives. Values without a mark were called inactive. Cut-off read from the data, not from the text of the source: active = TR-FRET ratio above about 2000; inactive = the rest.
Test: detection-format interference in TR-FRET ratio – biochemical, artefact control for PPARgamma SRC-2 agonist project, primary screen (AID 1049)
Details: TR-FRET artefact counter-screen; at 8 µM; stronger effect = higher value

| Compound | TR-FRET ratio |
| --- | --- |
| CCCn1c(C(=O)c2ccccc2OC)nc2ccccc21 | 1400 |
| O=C(COC(=O)Cc1ccccc1)Nc1ccc(F)cc1 | 1600 |
| CN(C)c1nc(N(C)C)nc(N(C#N)CCCl)n1 | 1800 |
| Cc1cccc(-n2c(O)c(C=NC34CN5CN(CN(C5)C3)C4)c(=O)[nH]c2=O)c1 | 1640 |
| O=c1[nH]c(=O)n(-c2ccccc2)c(O)c1C=NC12CN3CN(CN(C3)C1)C2 | 1500 |
| COc1cc(-n2c(=S)[nH]c3ccc(C)cc3c2=O)c(Cl)cc1Cl | 2140 (active) |
| CSC1=NP(=S)(SC)N(C)c2nc3n(c21)CCC3 (stereo not given) | 3350 (active) |
| O=c1c2ccccc2nc(-c2ccccc2)n1-c1ccccn1 | 1550 |
| Cc1ccc(C)c(NC2=NCCCS2)c1 | 1500 |
| OC1/C(=C/c2ccc(C(F)(F)F)cc2)N2CCC1CC2 (stereo not given) | 1710 |
